# Active and inactive are the calls of the source. Unless noted, the rule behind the calls is not given here.
# Assays:
# [1] = tested on: XIP peptide (Xip251-270) binding; test: XIP fragment 251-270 binding compounds – biochemical, small-molecule microarray, fluorescence 635/667 nm, 0.1 µg/mL protein, primary screen (AID 1182); settings: fluorescent protein binding, 635 nm, higher = more signal, called active from +8 up or from −8 down
# XIP peptide (Xip251-270) = test: compounds binding XIP fragment 251-270 – biochemical, small-molecule microarray, fluorescence 635/667 nm, 0.5 µg/mL protein, primary screen (AID 1183); settings: fluorescence 635 nm, higher = more signal
# [2] = blood-stage malaria parasite viability loss – strain 3D7, DAPI fluorescence, 100 nL, primary screen (AID 1184);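 note: parasites grown inside human red blood cells in medium with human serum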; settings: P. falciparum 3D7 growth, 3 d, higher = more signal
# [3] = target: Homeobox protein Hox-A13 (Mus musculus) (UniProt Q62424); test: disruptors of Hoxa13 oligonucleotide interaction – biochemical, fluorescence polarization, labeled oligonucleotide, primary screen (AID 1185); settings: Hoxa13:DNA binding, 15 min, higher = more signal, called active from +8 up or from −8 down
# [4] = blockers of DNA damage checkpoint Chk1 activation – imaging, HeLa, hydroxyurea, phospho-Chk1 antibody, percent positive cells, primary screen (AID 1186); settings: hydroxyurea-induced phospho-Chk1 immunofluorescence imaging, higher = more signal
# [5] = blockers of DNA damage checkpoint Chk1 activation – imaging, HeLa, hydroxyurea, phospho-Chk1 nuclear intensity, primary screen (AID 1187); settings: hydroxyurea-induced phospho-Chk1 immunofluorescence imaging, higher = more signal
# Chain of Homeobox protein Hox-A13 (Mus musculus) (Q62424 whole entry, looked up): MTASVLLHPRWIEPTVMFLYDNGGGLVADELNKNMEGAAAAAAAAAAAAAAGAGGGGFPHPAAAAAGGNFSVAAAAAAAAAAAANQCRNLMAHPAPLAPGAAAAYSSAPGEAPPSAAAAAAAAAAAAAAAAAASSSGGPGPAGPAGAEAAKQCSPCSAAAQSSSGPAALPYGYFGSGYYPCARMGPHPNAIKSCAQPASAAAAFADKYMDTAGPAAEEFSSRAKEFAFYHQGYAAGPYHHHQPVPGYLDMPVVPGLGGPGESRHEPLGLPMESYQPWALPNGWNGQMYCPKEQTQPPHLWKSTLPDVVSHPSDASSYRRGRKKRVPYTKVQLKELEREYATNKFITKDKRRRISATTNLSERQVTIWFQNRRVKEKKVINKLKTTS
Compound,composite z-score [1],composite z-score (XIP peptide (Xip251-270)),z-score [2],z-score [3],z-score [4],z-score [5]
CN(C)C(=O)[C@@]1(Cc2ccccc2CN=[N+]=[N-])N=C(c2ccc(OCCCO)cc2)O[C@H]1c1ccccc1,1.79 (inactive),0.817,-2.27,-5.09 (inactive),-0.631 (inactive),-0.679 (inactive)
CCOC(=O)[C@H]1CC=C2CC1C(=O)N1CCC[C@@H]1[C@@H]2O[Si](C)(C)C(C)(C)C (stereo partly drawn),-0.473 (inactive),-0.216,-0.575,-5.97 (inactive),-0.696 (inactive),-0.559 (inactive)
C[N+](C)(C)CCCCNC(=O)[C@H]1C[C@H]2C(=O)N[C@@H](Cc3ccccc3)C(=O)N2[C@H]1c1ccc(O)cc1,1.17 (inactive),-0.229,0.498,-1.49 (inactive),0.671 (inactive),0.345 (inactive)
COC(=O)[C@@]1(Cc2ccc(OC)cc2)[C@H]2c3cc(C(=O)N4CCCC4)n(Cc4ccc(OC)c(OC)c4)c3C[C@H]2CN1C(=O)c1ccccc1,1.27 (inactive),0.653,-1.65,-4.91 (inactive),0.666 (inactive),0.699 (inactive)
COc1ccc(C(O)C2C=CC3C(=O)NC(=O)C3N2Nc2ccccn2)c2ccccc12 (stereo not drawn),0.123 (inactive),-0.034,0.8,-1.97 (inactive),0.141 (inactive),-0.22 (inactive)
O=C1O[C@H](c2ccccc2)[C@H](c2ccccc2)N2[C@H]1[C@@H](C(=O)N1CCN(c3ncccn3)CC1)[C@]1(C(=O)Nc3ccc(C#CC4=CCCCC4)cc31)[C@H]2c1ccc(O)cc1,0.28 (inactive),0.815,-0.953,2.84 (inactive),-0.329 (inactive),-0.513 (inactive)
COC(=O)[C@@]1(Cc2ccccc2)[C@H]2c3cc(C(=O)N4CCCC4)n(CC4CC4)c3C[C@H]2CN1C(=O)c1ccccc1,0.258 (inactive),0.628,-1.79,-5.17 (inactive),0.874 (inactive),0.76 (inactive)
[N-]=[N+]=NCc1ccccc1[C@@H]1OC(c2ccc(OCCCO)cc2)=N[C@]1(CCS(=O)(=O)c1ccccc1)C(=O)NCc1ccccc1,0.212 (inactive),0.838,-2.5,-0.438 (inactive),0.21 (inactive),-0.126 (inactive)
C[C@]1(C(=O)NC2CC2)c2ccccc2C(=O)N(Cc2cc(C(F)(F)F)cc(C(F)(F)F)c2)[C@H]1c1ccc(CO)cc1,1.56 (inactive),0.849,-0.895,-3.26 (inactive),-0.66 (inactive),-0.479 (inactive)
CCCCCCC#C[Si](O[C@H](c1ccccc1)c1cn([C@H](CO)Cc2ccccc2)nn1)(C(C)C)C(C)C,0.207 (inactive),0.0718,0.221,-1.34 (inactive),-0.653 (inactive),-0.496 (inactive)
O=C1C2C=CC(C(O)C3CCCCC3)N(Nc3ccc([N+](=O)[O-])cc3)C2C(=O)N1c1ccccc1 (stereo not drawn),-0.375 (inactive),0.526,-1.5,-2.33 (inactive),-0.0882 (inactive),-0.177 (inactive)
COC(=O)C=C(CC(O)c1cccc(Cl)c1)OC (stereo not drawn),0.633 (inactive),0.744,-0.0951,-1.42 (inactive),-1.22 (inactive),-1.18 (inactive)
OC([C@@H]1CC(c2ccccc2)=NO1)[C@H]1CC(c2ccccc2)=NO1 (stereo partly drawn),0.267 (inactive),-0.444,0.557,-0.163 (inactive),-0.801 (inactive),-1.25 (inactive)
COC(=O)[C@@]1(Cc2ccc(OC)cc2)[C@H]2c3cc(C(=O)N4CCCC4)n(Cc4ccsc4Br)c3C[C@H]2CN1C(=O)c1ccccc1,-0.0625 (inactive),0.75,-1.59,-5.51 (inactive),-0.592 (inactive),-1.13 (inactive)
CC(C)C[C@@H]1NC(=O)[C@H]2C[C@@H](C(=O)NCCCCCCN)[C@@H](c3ccc(O)cc3)N2C1=O,1.43 (inactive),0.776,-0.108,-2.64 (inactive),0.273 (inactive),-0.265 (inactive)
[N-]=[N+]=NCc1ccccc1C[C@]1(C(=O)NCC(O)CO)N=C(c2ccc(OCCCO)cc2)O[C@H]1c1ccccc1 (stereo partly drawn),0.417 (inactive),-0.148,-0.836,-6.51 (inactive),0.112 (inactive),0.377 (inactive)
C=CC[C@@]1(C(=O)N(C)C)N=C(c2ccc(OCCCO)cc2)O[C@@H]1c1ccccc1N=[N+]=[N-],0.158 (inactive),0.888,-2.09,-3.42 (inactive),0.0664 (inactive),0.157 (inactive)

Compound,composite z-score [1],composite z-score (XIP peptide (Xip251-270)),z-score [2],z-score [3],z-score [4],z-score [5]
COc1ccc([Si](C)(C)[C@H]2[C@H](CC(=O)N3CCC[C@H]3CO)O[C@@]3(C(=O)N(Cc4cccc(N5C(=O)c6cccc7cccc5c67)c4)c4ccccc43)[C@@H]2C)cc1,0.397 (inactive),0.674,-1.72,-3.25 (inactive),-0.0887 (inactive),-0.429 (inactive)
COC(=O)c1c(CC[C@@H](CO)NC(=O)N[C@@H](C)Cn2cc(C3(O)CCCCC3)nn2)oc(C(C)=O)c1C(=O)OC,0.946 (inactive),0.836,-2.45,-3.05 (inactive),0.0032 (inactive),0.715 (inactive)
O=C(NCc1ccccc1)[C@@]1(Cc2ccccc2)N=C(c2ccc(OCCCO)cc2)O[C@H]1c1ccccc1,1.46 (inactive),0.684,-2.39,-1.7 (inactive),-0.306 (inactive),0.0631 (inactive)
COCCOC(=O)N1C(=O)[C@@]2(c3cc(C#Cc4ccc(OC)cc4)ccc31)[C@H](C(N)=O)[C@H]1C(=O)O[C@H](c3ccccc3)[C@H](c3ccccc3)N1[C@@H]2c1ccccc1OCCO,1.85 (inactive),0.888,-2.04,-1.77 (inactive),-0.111 (inactive),-0.559 (inactive)
COC(=O)[C@@]1(Cc2ccccc2)[C@H]2c3cc(C(=O)N4CCCC4)n(Cc4cccc5ccccc45)c3C[C@H]2CN1C(=O)c1ccccc1,0.112 (inactive),-0.569,-1.35,-3.06 (inactive),1.05 (inactive),0.243 (inactive)
N#Cc1ccc(NN2C(C(O)c3c(F)cccc3Cl)C=CC3C(=O)N(c4ccccc4)C(=O)C32)cc1 (stereo not drawn),0.817 (inactive),0.748,-0.677,0.238 (inactive),0.0345 (inactive),0.0457 (inactive)
CN(C)C(=O)[C@]1(Cc2ccccc2CN=[N+]=[N-])N=C(c2ccc(OCCCO)cc2)O[C@@H]1c1ccccc1CN=[N+]=[N-],1.01 (inactive),0.637,-2.68,-0.212 (inactive),-0.123 (inactive),-0.249 (inactive)
CN1C(=O)[C@]2(Cc3ccccc3)N=C(c3ccc(OCCCO)cc3)O[C@@H]2c2ccccc21,0.97 (inactive),0.818,-2.3,-4.54 (inactive),-0.276 (inactive),0.0593 (inactive)
CCCCCN1CC=CC23O[C@@H]4/C=C\CCCOC(=O)C4[C@H]2C(=O)N(C(CO)C(C)C)[C@@H]3C1=O (stereo partly drawn),-0.0186 (inactive),0.0798,0.609,-4.65 (inactive),-0.609 (inactive),-0.33 (inactive)
CCCC#C[Si](O[C@H](CC)c1cn([C@H](CO)Cc2ccccc2)nn1)(C(C)C)C(C)C,0.149 (inactive),0.405,0.129,-0.713 (inactive),0.112 (inactive),-0.311 (inactive)
C=C(/C(=C/C[C@@H](OC(C)=O)c1ccc(OCCO)cc1)c1cnc2ccccc2c1)C(C)C,0.174 (inactive),0.178,-3,-4.09 (inactive),-1.03 (inactive),-0.163 (inactive)
CN(C)CCCNC(=O)[C@@]1(c2ccc([N+](=O)[O-])cc2)CC(=O)N(C2CCCCC2)[C@@H]1c1ccc(CO)cc1,-0.209 (inactive),-0.0124,-1.11,-0.842 (inactive),-0.196 (inactive),-0.495 (inactive)
COc1ccc(C(=O)Nc2ccc(CN3C(=O)[C@@]4(O[C@@H](CCn5cc([C@H](O)c6ccccc6)nn5)[C@H]([Si](C)(C)c5ccc(OC)cc5)[C@H]4C)c4ccccc43)cc2)cc1,0.0679 (inactive),0.216,-2.3,0.568 (inactive),-0.0665 (inactive),-0.348 (inactive)
CC(C)(C)OC(=O)CC[C@]12N=C(c3ccc(OCCCO)cc3)O[C@H]1c1ccccc1N(CCS(=O)(=O)c1ccccc1)C2=O,1.11 (inactive),0.781,-1.96,-2.7 (inactive),-0.266 (inactive),-0.249 (inactive)
COC(=O)c1c(CC[C@@H](CO)NC(=O)N[C@H](Cn2cc(Cc3ccccc3)nn2)C(C)C)oc(C(C)=O)c1C(=O)OC,0.369 (inactive),-0.0446,-1.99,-0.701 (inactive),1.02 (inactive),1.38 (inactive)
CC1(C)[C@@H]2CC(C(O)C3C=CC4C(=O)N(c5ccccc5)C(=O)C4N3Nc3ccccc3)=C[C@H]1C2 (stereo partly drawn),0.386 (inactive),0.576,-0.0796,-3.65 (inactive),-0.583 (inactive),-0.715 (inactive)
